Compound activity deposited in PubChem BioAssay by National Center for Advancing Translational Sciences (NCATS).
HCV inhibitor: inhibitors of hepatitis C virus infection; hit rate 3.4% among 340,000; Huh7.5.1 HCVcc-Cre infection, luciferase reporter, 44 h; Potency, µM (top dose mostly 41.8 µM), for inactives: at the highest dose activity change, negative = inhibition, hits mostly inhibitors; AID 651820; note: potency is the fitted concentration of half-maximal effect
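Infectious HCV cell culture screen: compound-treated cells (1,000/well, pre-plated 4 h) are infected with HCVcc-Cre at roughly 0.5 moi and grown 44 h. Infection is quantified by luciferase signal after 15 min substrate incubation at room temperature.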
FMDV inh: foot and mouth disease virus antiviral activity. hit rate 1.2% among 410,000. Potency, µM (top dose mostly 57.9 µM), inactives show at the highest dose activity change, negative = inhibition, most hits filed as inhibitors. FMDV antiviral cell-based qHTS; calls by dose curve; tested in HEK293T cells; note: read-out not given here; potency is the fitted concentration of half-maximal effect; nearly all actives have a fitted effect of over 45% in size
HCMV antiviral: human cytomegalovirus inhibition. HFF cells, HCMV-luciferase reporter, 72 h; stronger effect = lower value. hit rate 4.5% among 410,000. activity change, negative = inhibition, % at 57.5 µM; in the data active = activity change below about -60%; inconclusive = no clear call, values can overlap the other calls; inactive = above about -39%
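Two compound doses tested in HFFs infected with HCMV-luciferase, MOI 1 PFU/cell, 72 h at 37C. Lysate luminescence read with OneGlo; data normalized against buffer-only and 10uM Salinomycin inhibitor controls.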
Giardia FBPA inh: Giardia lamblia aldolase inhibition | A8B2U2 | purified Giardia FBPA | Potency, µM (series often up to 59.6 µM), without a hit: at the top dose activity, negative = inhibition, most hits filed as inhibitors | AID 2451 | hit rate 0.71% among 290,000; note: potency is the fitted concentration of half-maximal effect; nearly all actives have a fitted effect of over 55% in size
Target sequence (A8B2U2 whole entry, looked up): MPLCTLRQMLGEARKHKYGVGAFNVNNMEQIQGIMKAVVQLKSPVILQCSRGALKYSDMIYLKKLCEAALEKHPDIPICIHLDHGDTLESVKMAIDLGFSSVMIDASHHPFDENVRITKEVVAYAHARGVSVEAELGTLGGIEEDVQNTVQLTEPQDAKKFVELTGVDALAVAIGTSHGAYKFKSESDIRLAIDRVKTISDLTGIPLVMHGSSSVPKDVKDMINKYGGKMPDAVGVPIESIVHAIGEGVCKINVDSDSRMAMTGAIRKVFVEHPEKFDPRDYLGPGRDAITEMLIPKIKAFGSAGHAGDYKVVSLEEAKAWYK
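Giardia FBPA (40 nM reagent) was preincubated 10 min at RT with compound (up to 57.5 uM final), then substrate plus GAPDH/TPI/NAD/arsenate coupling system with diaphorase/resazurin was added; resorufin fluorescence (525/598 nm) was read after 20 min.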
Vaccinia Venus: vaccinia inhibition (Venus reporter) | AID 720580 | Potency, µM (doses to about 36.5 µM), inactives show at the highest dose activity change, negative = inhibition, most hits filed as inhibitors | Vaccinia virus Venus reporter expression, fluorescence | hit rate 0.46% among 330,000; calls by dose curve; tested in A549 cells; note: potency is the fitted concentration of half-maximal effect; nearly all actives have a fitted effect of over 30% in size
VACV mCherry inh: vaccinia inhibition (mCherry reporter); Vaccinia virus mCherry reporter infection, fluorescence; Potency, µM (highest dose often 36.5 µM), inactives show at the top dose activity change, negative = inhibition, actives largely listed as inhibitors; hit rate 0.63% among 310,000; AID 720579; calls by dose curve; tested in A549 cells; note: potency is the fitted concentration of half-maximal effect; nearly all actives have a fitted effect of over 35% in size
The depositor's hits bear a star; i = inactive; ? = inconclusive; nt = no result given; ! = a repeat was not active; [ ] = dose if it differs, or a comment. An excerpt weighted towards active compounds, which were near 7.5% of everything screened. Unless noted, calls come from the whole dose curve; as a rule, active = well fitted curve in the direction sought with a large enough effect; inconclusive = small, poorly fitted or top-dose-only effect, or another doubt; inactive = no such curve, though single readings can be large; an effect the other way counts as inactive or inconclusive. % is set by controls: 0 for no effect and ±100 for the full control effect.

SMILES	HCV inhibitor	FMDV inh	HCMV antiviral	Giardia FBPA inh	Vaccinia Venus	VACV mCherry inh
CN(C)c1ccc(C(C(=O)NCc2ccccc2)N(Cc2ccco2)C(=O)c2snc(C(N)=O)c2N)cc1 (stereo not given)	12.6µM*	-10.1%	-76.4*	6.3%	3.9%	-26.9%
Cc1ccc(C2NC(=O)CCC2[N+](=O)[O-])cc1 (stereo not given)	16.2%	-15.6%	-39.9	0.5%	-1.9%	0.0%
CN(c1ccccc1)S(=O)(=O)c1cccc(NC(=O)CSc2nnc(N)s2)c1	?	?	-16.4	-3.4%	-18.7%	?
Cc1cc(C)c(OCCCNCc2ccccc2)c(Br)c1	?	-25.9%	34.9	?	nt	nt
CCCCc1c(C)nc2ccc(Br)cc2c1SCCC#N	?	nt	nt	-3.2%	nt	nt
Oc1ccc(/C=N/Nc2nc(-c3ccc(Cl)cc3)cc(C(F)(F)F)n2)cc1	12.6µM*	25.1µM*	-76.6*	-4.4%	11.2µM*	11.2µM*
N#Cc1cccc(N=Cc2c(O)ccc3ccccc23)c1	-25.4%	-24.0%	-61.1*	-29.1%	-19.3%	?
CSc1ccccc1NC(=O)c1ccc(N2CCCC2=O)cc1	-24.0%	40.6%	-13.5	nt	nt	nt
COc1ccc(CC(=O)OCC(=O)Nc2ncc(Cl)c(C)c2Cl)cc1	16.1%	-15.3%	-8.3	nt	-1.5%	1.6%
CC(C)C[C@@H](CC(=O)N[C@H](CC(=O)N[C@@H]1CCCC[C@H]1C(=O)N[C@H](CC(=O)N[C@@H](CCC(=O)O)CC(=O)O)Cc1ccccc1)C(C)C)NC(=O)[C@@H]1CCCC[C@H]1N	nt	nt	nt	-22.3%	nt	nt
CC(=O)c1cccc(NC(=S)NCCC2=CCCCC2)c1	11.2µM*	-0.1%	?	-5.8%	-23.9%	-16.6%[1.46 µM]
Cc1cc(-n2c(C)cc(C(=O)CSc3nncn3C(C)C)c2C)no1	6.3%	9.3%	-97.5*	nt	-8.9%	-9.9%
Cc1ccc(S(=O)(=O)c2c(C)nn(C(C)(C)C)c2OC(=O)C(C)(C)C)cc1	?	?	32.1	2.9%	-22.0%	nt
CCOC(=O)CSc1nc2ccc(N3CCOCC3)cc2c(=O)n1Cc1ccccc1	2.82µM*	21.6%	-5.6	?	nt	nt
COc1ccc(/C=C2\C(=O)ON=C2c2ccccc2)cc1OC	-4.3%	?	23.9	-3.4%	nt	nt
Cc1cc(C)nc(/N=C(\N)Nc2ccc(-c3ccccc3)cc2)n1	11.2µM*	?	?	-0.3%	?	?
COc1cc(C(=O)Nc2cc(OC)c(OC)c(OC)c2)ccc1OCc1c(C)noc1C	11.2µM*	-21.0%	276.6	nt	-15.9%	-5.6%
O=C(c1cc(Cl)ccc1[N+](=O)[O-])N1CCc2ccccc2C1	7.3%	-5.7%	-39.6	7.2%	-6.1%	i
N#Cc1ccc(C(c2nnnn2C2CCCC2)N2CCC(Cc3ccccc3)CC2)cc1 (stereo not given)	-2.1%	-11.1%	-90.5*	nt	nt	nt
CCc1nnc(NC(=O)c2ccc(S(=O)(=O)N(C)c3ccccc3)cc2)o1	7.08µM*	0.0%	-74.5*	?	nt	nt
CCN(CC)S(=O)(=O)c1ccc(N2CCCCC2)c(C(=O)Nc2ccccc2N2CCOCC2)c1	5.62µM*	-8.4%	?	4.6%	3.3%	-1.3%
NS(=O)(=O)c1cccc(NC(=O)c2ccc(S(=O)(=O)N3CCCCCC3)cc2)c1	?	-11.7%	?	nt	-20.4%	?
CN1CCCc2cc(/C=C/c3ccnc4ccccc34)ccc21	nt	nt	nt	nt	33.2%	-9.9%
Cc1cc(NC(=O)COC(=O)c2cc([N+](=O)[O-])ccc2N2CCOCC2)ccc1Br	7.08µM*	31.6µM*	-37.4	nt	-29.9%	?
COc1ccc(OC)c(/C=C/C(=O)c2ccc(Cl)cc2)c1	?	22.4µM*	-10.2	-8.4%	nt	nt
SMILES	HCV inhibitor	FMDV inh	HCMV antiviral	Giardia FBPA inh	Vaccinia Venus	VACV mCherry inh
Cc1ccccc1OC(=O)c1cccc(S(=O)(=O)N2CCN(C)CC2)c1	-12.6%	-18.5%	-32.5	nt	nt	nt
CCOc1cc(CNC(CC)CO)ccc1OCC(=O)Nc1cccc(C(F)(F)F)c1 (stereo not given)	1.12µM*	-23.6%	-36.7	2.5%	nt	nt
CCOC(=O)c1cn(-c2ccccc2)nc1-c1ccncc1	10µM*	-24.0%	-17.2	-1.1%	nt	nt
O=C(c1ccccc1)N1CCc2cc(CNS(=O)(=O)c3ccccc3Cl)ccc21	nt	?	-78.1*	nt	-23.8%	-27.5%
CCN(CC)S(=O)(=O)c1cnccc1N1CCN(c2cccc(Cl)c2)CC1	-18.2%	39.8µM*	-29.3	-0.9%	?	-28.2%
OCCN1CCN(c2ncnc3c2c(-c2ccccc2)cn3-c2ccc(F)cc2)CC1	-11.2%	?	-12.4	3.6%	?	?
CCCN1C(C)C(C(=O)OCC)=CN(Cc2cccc(I)c2)S1(=O)=O (stereo not given)	?	3.98µM*	nt	nt	-14.8%	i
C/C(=N\NC(=O)CNC(=O)C(c1ccccc1)c1ccccc1)c1ccc(C(C)(C)C)cc1	20.8%	-2.0%	-75.6*	-2.4%	-1.2%	-24.2%
Cc1ccc(C(=O)NCC(c2ccco2)N2CCCCC2)s1 (stereo not given)	6.0%	12.6%	-1.6	nt	nt	nt
COc1ccc(CCNC(=O)CCn2c(SCC#N)nc3ccccc3c2=O)cc1OC	12.6µM*	8.2%	-7.7	5.8%	nt	nt
Cc1nc([N+](=O)[O-])cn1CC(=O)c1ccc(OC(F)(F)F)cc1	4.0%	3.5%	nt	5.2%	-2.4%	0.1%
COc1cc(CCN=Cc2cccc(OC)c2O)c([N+](=O)[O-])cc1OC	nt	nt	8.9	nt	nt	nt
COc1cc(/C=N/NC(=O)c2ccc(CSc3nc4ccccc4[nH]3)cc2)ccc1O	?	-29.3%	-4.5	-6.8%	7.5%	1.0%
COc1ccc(/C=C2\COc3ccccc3C2=O)c(OC)c1	?	30.4%	7.5	-0.7%	-19.2%	?
CN1CCN(S(=O)(=O)c2cccc(C(=O)Nc3sc4c(c3-c3nc5ccccc5[nH]3)CCCC4)c2)CC1	3.55µM*	24.6%	65.5	-1.1%	-15.4%	-9.9%
Cc1ccccc1NC(=O)Cn1cc(S(=O)(=O)c2ccccc2)c(=O)c2ccccc21	nt	5.3%	-13.0	nt	-2.0%	-6.4%
O=C(Nc1nc2cc3c(cc2s1)OCCO3)c1cccc(N2C(=O)CCC2=O)c1	3.2%	-2.3%	3.9	-9.1%	-4.6%	i
CCOc1ccc2[nH]c3c(N4CCN(C(=O)c5ccco5)CC4)ncnc3c2c1	-25.0%	-20.0%	-31.2	-12.0%	-24.1%	12.6µM*
COc1ccc(C(CNC(=S)NCc2ccccc2)N2CCCC2)cc1 (stereo not given)	10.4%	40.7%	-35.5	2.0%	-4.6%	i
Cc1ccc2nc(-c3ccsc3)c(Nc3ccccc3C)n2c1	nt	?	-14.5	nt	-6.6%	-18.0%
CC1CCN(CC(C)OC(=O)c2ccc3c(c2)OCCO3)CC1 (stereo not given)	1.0%	30.3%	-3.0	2.6%	nt	nt
CC1(C)CC(C(=O)Nc2ccccc2)C(=O)O1 (stereo not given)	5.4%	18.0%	6.7	nt	-8.0%	-3.1%
CCCCCOc1ccc(Br)cc1/C(C)=N/NC1=NCCN1	6.31µM*	?	-92.1*	-0.8%	12.6µM*	?
COC(=O)[C@@H]1CCCN1C(=O)c1cnn(-c2ncc3c(n2)-c2ccccc2CCC3)c1C1CC1	nt	9.4%	nt	nt	-2.7%	-5.5%
